Screening results: PubChem BioAssay, National Center for Advancing Translational Sciences (NCATS)
JMJD2A Tudor inh: inhibitors of human JMJD2A Tudor domain. 4.4% of 390,000 active. Potency, µM (doses to about 114 µM), inactives show at the highest dose activity change, negative = inhibition, most hits filed as inhibitors. AID 504339. AlphaScreen JMJD2A-Tudor / H3K4me3 peptide binding; also: % is scaled to controls: 0 for no effect and ±100 for the full control effect; nearly all actives have a fitted effect of over 50% in size
HP1b binding inh: HP1-beta chromodomain-methylated histone interaction inhibition | AlphaScreen HP1-beta / biotin-H3K9me3 peptide binding | Potency, µM (highest dose often 114 µM), for the others: at the top dose activity change, negative = inhibition, usual class: inhibitors | 0.56% of 390,000 active; also: nearly all actives have a fitted effect of over 70% in size
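Compound inhibition of the preformed complex between 50 nM HP1-beta and 50 nM biotinylated H3K9me3 peptide was read by AlphaScreen. Buffer was PBS pH 7.4 with 0.01% Tween-20. Incubations ran 30 min at room temperature, with 10 ug/mL donor/acceptor beads.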
PLK1 PBD block: inhibitors of human PLK1 polo-box domain binding; Plk1 PBD binding of FITC phosphopeptide, fluorescence polarization; Potency, µM, without a hit: max response, negative = inhibition, most hits filed as inhibitors; 2.8% of 360,000 active; AID 720504; also: series mostly up to about 57 µM; % is scaled to controls: 0 for no effect and ±100 for the full control effect; nearly all actives have a fitted effect of over 65% in size
G9a inh: inhibitors of human histone lysine methyltransferase G9a; Q96KQ7; G9a H3K9 monomethylation, AlphaScreen, 2 h; Potency, µM (series often up to 102 µM), for the others: top-dose activity, negative = inhibition, hits mostly inhibitors; 8.8% of 350,000 active; also: % is scaled to controls: 0 for no effect and ±100 for the full control effect; nearly all actives have a fitted effect of over 75% in size
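Chemiluminescent proximity detection of H3K9 monomethylation, read after 10 min bead incubation in the dark. Reaction: 20 nM G9a, 500 nM biotin-H3K9 peptide, 20 uM SAM cofactor, 2 h, room temperature, following 15 min enzyme-compound preincubation.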
ALOX12 inh: blocks human arachidonate 12S-lipoxygenase | purified 12hLO, xylenol orange hydroperoxide absorbance | Potency, µM (top dose mostly 108 µM), for the others: at the top dose activity change, negative = inhibition, actives largely listed as inhibitors | 1.1% of 580,000 active | AID 1671190; also: % is scaled to controls: 0 for no effect and ±100 for the full control effect
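Purified human 12hLO (150 nM final) in 25 mM Hepes, 0.01% Triton X-100, pH 7.0 was preincubated 15 min at room temperature with compound. Then 40 uM arachidonic acid was added, 30 min. Hydroperoxide was read by Fe-XO absorbance ratio 573/405 nm.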
BAZ2B inh: BAZ2B (human) inhibition; AlphaScreen BAZ2B-H3K14Ac peptide displacement; Potency, µM (top dose mostly 114 µM), for the others: at the highest dose activity change, negative = inhibition, actives largely listed as inhibitors; 4.4% of 360,000 active; AID 504333; also: % is scaled to controls: 0 for no effect and ±100 for the full control effect; nearly all actives have a fitted effect of over 60% in size
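AlphaScreen displacement of biotin-H3(5-23)K14Ac peptide (50 nM final) from BAZ2B (50 nM final) in PBS pH 7.4, 0.01% Tween-20; complex preformed 30 min RT, then compounds (top 110 uM) 30 min RT, beads 20 min dark.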
* = called active by the depositor; i = inactive; ? = inconclusive; / = no result given; ! = not confirmed by another sample; [ ] = remark or other dose. Compounds with a hit are over-represented: about 9% of the library has one in this group of screens. Calls follow the shape of the dose curve; as a rule, active = well fitted curve in the direction sought with a large enough effect; inconclusive = small, poorly fitted or top-dose-only effect, or another doubt; inactive = no such curve, though single readings can be large; an effect the other way counts as inactive or inconclusive. Potency is read from the fitted curve at half-maximal effect.

SMILES | JMJD2A Tudor inh | HP1b binding inh | PLK1 PBD block | G9a inh | ALOX12 inh | BAZ2B inh
COc1ccccc1CNC(=O)C(=O)NCC1OCCCN1S(=O)(=O)c1ccc(F)cc1C (configuration not stated) | -10% | 18% | 1% | / | 475% | -10%
Nc1c(C(=O)c2ccc(Br)s2)oc2ccccc12 | 11% | 32% | -5% | 45µM* | 0% | -3%
Cc1cc(C)cc(OC(=O)c2snnc2C)c1 | 62% | 79% | / | -46%[59 µM] | -19% | 36%
CCCNC(=O)C1CCN(S(=O)(=O)c2ccc3c(c2)OCCO3)CC1 | -1% | 28% | -2% | -28% | -10% | 7%
C[n+]1cccc2cccc([O-])c21 | ? | 1% | -25% | / | -22% | 56µM*
CCn1c(SCC(=O)Nc2nccs2)nnc1C1CC1 | -15% | 29% | -4% | / | -19% | 5%
O=C(COC(=O)c1ccc(N2CCCC2=O)cc1)Nc1ccccc1 | -5% | 23% | -7% | -11%[12.7 µM] | 0% | -3%
CCOC(=O)c1csc(N/N=C2\CCc3ccccc32)n1 | ? | 2% | -16% | 28µM* | ? | 45µM*
O=C(COC(=O)/C=C/c1cccs1)Nc1nc(-c2ccccc2)cs1 | -9% | 58% | -16% | 1.1µM* | -8% | 5%
CC(=O)C1=C(C)N(Cc2ccc(Cl)cc2)C(=S)NC1c1cccc(Br)c1 (configuration not stated) | / | / | / | / | 40µM* | /
COc1ccc(C2CC(=O)c3c(O)cc(O)cc3O2)c(CC=C(C)C)c1OC (configuration not stated) | -31% | 38% | 3% | / | 9% | /
O=C(CSc1nnc(C2CC2)n1Cc1ccccc1)c1cc2ccccc2o1 | 56µM* | 14% | ? | 45µM* | 0% | -35%
CCc1ccccc1NC(=O)c1cc(S(=O)(=O)NC2CCCC2)ccc1F | -12% | 51% | / | 3%[59 µM] | -13% | 8%
COc1cc(NC(=O)c2ccco2)c(OC)cc1NC(=O)CSc1nnc(-c2cccs2)n1C | -32% | 8% | -8% | -21% | 0% | -8%
NC(=O)N/N=C/c1ccc(N2CCOCC2)s1 | -23% | 9% | 12% | 3.2µM* | -18% | -36%
O=C(COC(=O)CCCc1nc2ccccc2s1)NC(=O)NCc1ccco1 | ? | 4% | -7% | ? | -9% | 56µM*
CCOC(=O)CSc1nc(C)c(C(=O)OCC)s1 | 15% | 26% | -25% | -1%[12.7 µM] | 3% | 16%
CC(C)c1ccc2cc(C(=O)N(C)Cc3ccco3)[nH]c2c1 | / | / | / | / | 10% | /
COC(=O)N/N=C/c1cc(C)n(-c2cccc3ccccc23)c1C | ? | ? | -5% | -17%[59 µM] | -7% | 79µM*
Cc1cc(C(=O)NNC(=S)Nc2ccccc2)nn1C | -13%[11.4 µM] | 80% | -15% | 32µM* | -5% | 3%
O=Cc1ccc(OC(=O)/C=C/c2ccccc2)cc1 | 0% | 17% | -13% | 4% | 11% | 6%
COc1ccc(OC)c(S(=O)(=O)Nc2ccc(-c3ccc(N4CCC(C)CC4)nn3)cc2)c1 | / | / | / | / | 8.9µM* | /
C[C@H](NC(=O)c1nc[nH]c1C(=O)N1CCNCC1)C(=O)OC(C)(C)C | 35µM* | 16% | -4% | ? | -12% | 50µM*
CCCCNS(=O)(=O)c1ccc2nc(SCC(=O)Nc3sccc3C#N)[nH]c2c1 | -18% | 12% | -6% | 71µM* | -4% | 9%
COc1cccc2[nH]c(C(=O)Nc3ccc4c(c3)OCCO4)cc12 | / | / | / | / | -1% | /
SMILES | JMJD2A Tudor inh | HP1b binding inh | PLK1 PBD block | G9a inh | ALOX12 inh | BAZ2B inh
N#Cc1nc(-c2ccccc2Cl)oc1N1CCCCC1 | ? | ? | -8% | 35µM* | ? | 22µM*
O=C(CSc1nc(-c2cccs2)nc2cc(=O)[nH]n12)Nc1ccccc1Cl | ? | 20% | / | 28%[59 µM] | -12% | 79µM*
CN(C)S(=O)(=O)c1cccc(NC(=O)c2cc(=O)[nH]c(=O)[nH]2)c1 | ? | 35% | -2% | 1.1µM* | 11% | ?
COC(=O)CN1C(=O)S/C(=C/c2ccc(N3CCCCC3)o2)C1=O | 35µM* | ? | 86% | 27%[0.501 µM] | 45µM* | 45µM*
O=C(O)C1CCN(C(=O)CSc2nc3ccccc3s2)CC1 | -18%[11.4 µM] | 4% | 24µM* | -39% | -2% | -14%
Cn1ncc(Cl)c1C(=O)Nc1cccc(Cl)c1 | 89µM* | -20% | 24µM* | 2.8µM* | 0% | 13%
O=C(CSc1cccc2cccnc12)OCC(=O)c1ccccc1 | 35µM* | -6% | 21µM* | 16% | -6% | 1%[57.1 µM]
NC(=O)c1ccc(NC(=O)C2CC2)cc1 | 0% | 12% | -17% | 22%[59 µM] | 4% | -16%
Oc1ccc(CN2CCN(Cc3ccccc3)CC2)c2cccnc12 | 40µM* | ? | ? | 3%[59 µM] | -19% | -1%
C/C(Cl)=C/CSc1nn2c(=O)c3ccccc3nc2s1 | 31% | 55% | 3% | 33%[59 µM] | -12% | 23%
O=C(CSc1ncn[nH]1)c1ccc2c(c1)OCO2 | 32µM* | 26% | -16% | 6%[12.7 µM] | ? | 11%
Clc1ccc(-c2noc([C@@H]3Cc4nc[nH]c4CN3CC3CCCCC3)n2)cc1 | / | / | / | / | 45%[176 µM] | /
CCOC(=O)C1=C(C)NC(C)=C(C(=O)OCC)C1c1cc2ccc(C)cc2[nH]c1=O | -18%[57.1 µM] | -5% | -31% | 50µM* | ? | ?
CC(=O)c1c(N2CCOCC2)[nH]c(-c2ccccc2)nc1=S | ? | 25% | -20% | -6% | ? | 1%
Cc1ccc(C(=O)Nc2cc(C(F)(F)F)ccc2-n2cncn2)o1 | -1% | 30% | -1% | -7%[12.7 µM] | -1% | 7%
CCC(=O)Nc1nnc(SCC(=O)N2c3ccccc3CC2C)s1 (configuration not stated) | -13%[57.1 µM] | 35% | -5% | 7%[59 µM] | -15% | -4%
O=C(N/N=C/c1cc([N+](=O)[O-])ccc1O)C(O)(c1ccccc1)c1ccccc1 | 79µM* | 28% | -18% | / | ? | ?
CC(=O)C1=NN(c2ccccc2)C(c2ccc3c(c2)OCO3)N1c1ccccc1 (configuration not stated) | 42% | 111% | -5% | 108% | ? | 33%
c1ccc(-c2cn([C@H]3CO[C@H]4[C@@H]3OC[C@@H]4NCC3CCCCC3)nn2)nc1 | / | / | / | / | 10%[176 µM] | /
